Source: PubChem BioAssay AID1851 (National Center for Advancing Translational Sciences (NCATS), 2009)
Hit rate of the full screen: of about 16,000 compounds, about 5,700 (36%) were called active. Another 24% or so got no clear call; they are omitted. Calls come from the whole dose curve; as a rule, active = well fitted curve in the direction sought with a large enough effect; inconclusive = small, poorly fitted or top-dose-only effect, or effect the other way; inactive = no such curve, though single readings can be large or run the other way. The list shows a part of the results.

Target: Cytochrome P450 1A2 (Homo sapiens) (UniProt P05177)
Sequence (P05177 whole entry, looked up): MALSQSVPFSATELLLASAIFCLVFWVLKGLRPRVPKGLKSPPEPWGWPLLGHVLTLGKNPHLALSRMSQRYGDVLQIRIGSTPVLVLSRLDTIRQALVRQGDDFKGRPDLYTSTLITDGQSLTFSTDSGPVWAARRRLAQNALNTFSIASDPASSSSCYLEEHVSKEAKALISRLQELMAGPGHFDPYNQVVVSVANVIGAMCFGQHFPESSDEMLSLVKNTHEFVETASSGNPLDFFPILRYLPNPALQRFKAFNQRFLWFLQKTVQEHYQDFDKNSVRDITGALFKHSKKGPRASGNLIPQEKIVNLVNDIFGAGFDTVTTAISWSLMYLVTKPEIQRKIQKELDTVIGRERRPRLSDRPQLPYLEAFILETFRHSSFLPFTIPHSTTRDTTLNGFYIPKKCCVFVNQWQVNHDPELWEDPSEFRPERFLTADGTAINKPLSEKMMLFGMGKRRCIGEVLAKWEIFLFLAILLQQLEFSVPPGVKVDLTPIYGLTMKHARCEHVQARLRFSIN
Test: Cytochrome panel assay with activity outcomes
Settings: recombinant CYP, pro-luciferin dealkylation, luminescence, p450-cyp1a2; series mostly up to 57.1 µM; activity, negative = inhibition: at the top concentration
% is set by controls: 0 for no effect and ±100 for the full control effect.

activity, negative = inhibition, inactive:
O=C(NNS(=O)(=O)c1ccccc1)c1cccnc1 2.15% [at 2.29 µM]
CCC(CC)C(=O)Nc1cccc(C(=O)Nc2ccc(OC)cc2[N+](=O)[O-])c1 -2.86%
CC(=O)NC1(c2cccc(F)c2)CCN(CC(=O)NC(C)C)CC1 21.3%
CN(C)CCCNC(=O)CCc1nc2ccccc2c(=O)[nH]1 -6.97%
CCCCCCCCCCCCCCCCCCNC(=O)OC[C@@H](COP(=O)([O-])OCC[n+]1ccsc1)OC 16.8%
Cc1ccc(N(C(=O)Cn2nnc(-c3ccc(F)cc3)n2)C(CC(C)C)C(=O)NCC2CCCO2)cc1 (stereo not given) -2.51%
C[C@H](CO)NC(=O)[C@H]1C[C@@H]1[C@H](NP(=O)(c1ccccc1)c1ccccc1)c1ccccc1 -7.78%
CC(=O)Nc1ccc(NC(=O)c2ccccc2CC[N+](=O)[O-])cc1 -12.1%
CCOC(=O)N1CCC(NS(=O)(=O)c2ccc3c(c2)C(C)(C)C(=O)N3C)CC1 14%
Cc1cc(N2CCN(C)CC2)n2nc(-c3ccc(Cl)cc3)nc2n1 -14.3% [at 11.4 µM]
COc1ccccc1N1CCN(Cc2cc(=O)n3ccsc3n2)CC1 -3.58%
O=C(c1ccc(Cl)cc1)N1CCN(c2cc(=O)[nH]nc2-c2ccccc2)CC1 0.0427%
C=CCNC(=O)C1CCN(S(=O)(=O)CC)CC1 -0.27%
CC(C)NC(=O)N1CCC2(CC1)CCN(C(=O)c1cnccn1)CC2 0.219%
c1ccc([C@H](CCN2CCCC2)c2ccccn2)cc1 -14.8% [at 11.4 µM]
CCC(CC)c1nnc(NC(=O)c2cccc(S(=O)(=O)N3CCc4ccccc43)c2)s1 -6.18%
COC(=O)Cn1c(=N)n(CCN2CCCCC2)c2ccccc21 -12%
Cc1ncc(CO)c(CO)c1O -13% [at 25.6 µM]
CO[C@H]1COC(=O)CCC[C@H](C)[C@H](OC)COC(=O)C/C=C\[C@@H]1C -3.93% [at 11.4 µM]
CCN(CC)C(=O)CSc1nc(O)cc(=O)n1CC -4.98%
CS(=O)(=O)N1CCC[C@@]2(CCN(C(=O)Nc3cccc(F)c3)C2)C1 -25.2%
CCCS(=O)(=O)N1CCCC(C(=O)NCCN2CCOCC2)C1 (stereo not given) -13.1%
Cn1nc(-c2ccc(N3CCOCC3)c(NS(=O)(=O)c3ccc(Cl)cc3)c2)c2ccccc2c1=O -9.5%
CCSc1nnc(-c2ccccc2NC(C)=O)c(=O)[nH]1 -12.1%
Clc1cnccn1 -1.25% [at 25.6 µM]
Nc1nc(-c2ccccc2)c(-c2ccccc2)c(-c2nc(N)nc(-c3ccccc3)c2-c2ccccc2)n1 -4.5% [at 11.4 µM]
Cc1ccc(C)c(NC(=O)Cn2nnc(C(=O)NCc3cccs3)c2N)c1 1.98%
CN(C)CCCN1CC(C(=O)O)CC1=O (stereo not given) -1.61%
Nc1[nH]c(=O)nc2c1ncn2[C@H]1O[C@@H](CO)[C@@H](O)[C@@H]1O -0.635% [at 11.4 µM]
O=C(O)CCSC1=NCCN1 -7.93% [at 11.4 µM]
Cn1ncc([N+](=O)[O-])c1C(=O)N1CCOCC1 10.7%
CC(Cc1ccccc1)NC(=O)CSc1nc2nc3c(cc2c(=O)n1-c1ccccc1)COC(C)(C)C3 (stereo not given) -3.43%
O=C(O)[C@@H]1[C@@H](C(=O)Nc2ccccc2)[C@@H]2C=C[C@@H]1O2 -18.1% [at 2.29 µM]
COC(=O)CC1C(=O)NCCN1C(=O)Nc1ccc(Cl)cc1 (stereo not given) -14.1%
O=C(c1cnccn1)N1CCC2(CC1)CN(c1ccccc1)C2 -2.2%
O=C(CN(Cc1ccccc1Cl)C(=O)c1ccc(CN2CCOCC2)o1)NCC1CCCO1 (stereo not given) 0.687%
O=C(c1cc2sccc2n1Cc1ccccc1)N1CCN(c2nc3ccccc3s2)CC1 -23.8%
Cc1ccc(C)n1NC(=O)c1ccccc1 -14.9%
CC[C@H]1C2=C3C(CC[C@H]4C(OCc5ccc(F)cc5C(F)(F)F)OC[C@](C)([C@@H]34)N(C(=O)OC(C)(C)C)C2)C(COC(C)=O)C1COC(C)=O (stereo not given in full) -20.1%
COc1ccc(C(=O)N2CC3(CC(c4ccc(Cl)cc4)=NO3)C[C@H]2C(=O)NCC(N)=O)cc1 (stereo not given in full) -12.9%
CC(=O)N1CCC2(CC1)CN(c1ccccn1)C2 6.5%
CC(=O)OC[C@@H]1O[C@H](C/C=N\O[C@@H](C)CN2CCCCc3nc(C)c(C)cc32)C=C[C@@H]1OC(C)=O -2.17% [at 11.4 µM]
CCN(CC)C(=O)c1sc2[nH]c(=S)n(-c3ccccc3)c(=O)c2c1C 11.3%
CCCC[C@H](CC)CN1CN(C[C@@H](CC)CCCC)CC(C)(N)C1 -9.62% [at 25.6 µM]
CC(C)CO/N=C1/[C@H]2O[C@@H]2[C@@H](O)[C@H]2[C@H]1CCn1c(=O)n(-c3ccccc3)c(=O)n12 -6.37% [at 11.4 µM]
C/C(CCN1CCCCc2nc(C)c(C)cc21)=N\O[C@@H](C)CN1CCCCc2nc(C)c(C)cc21 -20.9% [at 11.4 µM]
Cn1cccc1C(=O)N1CCC2(CC1)CN(Cc1ccc(C#N)cc1)C2 3.59%
CCc1cc2c(nc1CC)CCN(CC/C(C)=N/O[C@@H]1O[C@H](COC(C)=O)[C@H](OC(C)=O)[C@H](OC(C)=O)[C@H]1OC(C)=O)C2 0.132% [at 11.4 µM]
C#C[C@@]1(OC(C)=O)CC[C@@H]2[C@@H]3CCC4=C[C@@H](OC(C)=O)CC[C@H]4[C@H]3CC[C@]21C -7.62% [at 25.6 µM]
O=C(Nc1nnc(CCS(=O)(=O)c2ccc(Br)cc2)s1)c1ccc([N+](=O)[O-])cc1 0.122%

AC50, inactive:
CN(C)CCO[C@](C)(c1ccccc1)c1ccccn1

AC50, active:
CCOc1ccc(C(F)(F)F)cc1NC(=O)c1ccc(OC)c([N+](=O)[O-])c1 3.55 µM
COc1ccc(-n2c(=O)cnc3cnc(N(C)C)nc32)cc1 5.01 µM
O=C(NC(N1CCCC1)C(Cl)(Cl)Cl)c1ccccc1 (stereo not given) 11.2 µM
Cc1ccccc1-c1nccc(NCCN2CCOCC2)n1 5.01 µM
N#Cc1cccc(-c2nccc(NCc3ccccc3)n2)c1 0.501 µM
Oc1c(Br)cc(Br)cc1CN(Cc1cc(Br)cc(Br)c1O)C1CCCCC1 3.16 µM
CS(=O)(=O)Nc1cccc(-c2ccc3ncnc(Nc4ccccc4)c3c2)c1 1 µM
CCN(CC)CC[n+]1ccc2c(C)c3[nH]c4ccc(O)cc4c3c(C)c2c1 3.16 µM
CN(C)S(=O)(=O)c1ccc(Nc2ccc(O)c3c2C(=O)c2c([N+](=O)[O-])ccc(O)c2C3=O)cc1 0.126 µM
COc1ccc(Nc2ncnc3sc(-c4ccccc4)cc23)cc1 0.891 µM
COc1ccc(-c2cc(C(F)(F)F)nc(NC3CCCC3)n2)cc1OC 2.82 µM
COc1ccc(C(=O)NC(=S)NC(C)(C)C)cc1Br 0.562 µM
CN(C)Cc1ccccc1-c1nc(N(C)C)c2ccccc2n1 1.26 µM
N#Cc1cccc(-c2nc(NCc3cccnc3)c3ccccc3n2)c1 0.251 µM
O=C(COC(=O)c1cnccn1)NCc1ccccc1 22.4 µM
COc1ccccc1CNc1ncncc1-c1ccc(C(=O)N(C)C)cc1 12.6 µM
CC(C)OC(=O)CN1CCN(C2c3ccccc3-c3ccccc32)CC1 12.6 µM
CS(=O)(=O)N1CCC2(CC1)CN(c1cccc(-c3ccccc3)c1)C2 5.01 µM
O=C(N/N=C/c1c(Nc2cccc(C(F)(F)F)c2)nc2ccccn2c1=O)c1ccccc1 2.82 µM
Cc1cnc(CNc2nc(-c3cccnc3)nc3ccccc23)cn1 2.51 µM
CCCCSc1ccc2nc(-c3ccc(C#N)cc3)cn2c1 2.82 µM
Cc1cc(C)n2nc(-c3sccc3-n3cccc3)cc2n1 5.01 µM
COc1ccccc1CNC(=O)Cn1nnc(-c2ccncc2)n1 12.6 µM
COc1ccc(CNc2cc(-c3cccnc3)ncn2)c(OC)c1 1.26 µM
COc1ccc(C(=O)NCc2ccc(-c3nc4ccccc4s3)cc2)cc1 3.16 µM
O=C(N/N=C/c1cccc([N+](=O)[O-])c1)c1cc2c(ccc3ccccc32)o1 0.355 µM
CS(=O)(=O)N1CCN(c2ccc([N+](=O)[O-])c(NCc3ccccc3)c2)CC1 12.6 µM
COc1ccc(-c2nsc3c(N4CCCCC4)ncnc23)cc1 2.82 µM
Cc1ccc(N=Cc2cc(C)n(C3CCCC3)c2C)cc1 10 µM
N/C(=N\OC(=O)c1cc(-c2ccccc2)nc2ccccc12)c1ccc(Cl)cc1 11.2 µM
COc1ccccc1NC(=O)Nc1nnc(-c2ccco2)s1 2 µM
O=C(Cc1ccccc1)NC(=S)Nc1cc(C(F)(F)F)ccc1Cl 2 µM
O=C(CCCC(=O)OCC(=O)c1ccc(Cl)cc1Cl)Nc1cc(C(F)(F)F)ccc1Cl 2.82 µM
N/C(CC(=O)Nc1cc(C(F)(F)F)ccc1Cl)=N\O 1.58 µM
Cc1ccc(C)n1CCN1CCN(CC(=O)Nc2cc(C(F)(F)F)ccc2Cl)CC1 25.1 µM
O=C(c1ccccc1)c1cc(F)c(N2CCOCC2)cc1Cl 11.2 µM
CC(C)[C@H](N)c1nnc(SC/C=C/c2ccccc2)o1 0.631 µM
CC(C)[C@H](N)c1nnc(SCc2ccc(Cl)cc2)o1 0.794 µM
N#C/C(=C\c1ccccc1)c1nc2ncccc2[nH]1 1.26 µM
N#C/C(=C\c1ccc(Cl)cc1)c1nc2ncccc2[nH]1 2 µM
N#Cc1cccc(-c2ccc3ncnc(NC4CCNCC4)c3c2)c1 15.8 µM
c1cncc(-c2ccc3ncnc(NC4CCNCC4)c3c2)c1 12.6 µM
COc1cccc(-c2ccc3ncnc(NC4CCNCC4)c3c2)c1 20 µM
COc1cccc(-c2ccc3ncnc(NC4CC4)c3c2)c1 0.2 µM
